Pf Dd2 inh: blocks in vitro growth of P. falciparum Dd2 | P. falciparum Dd2 growth, SYBR Green, 72 h | Potency, µM (series often up to 28.9 µM), for the others: at the highest dose activity, negative = inhibition, most hits filed as inhibitors | 4.3% of 120,000 active | AID 1347417; active = well fitted inhibition curve with a large enough effect;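 also: plate controls were DMSO vehicle for no effect and reference drug for full effect; nearly all actives have a fitted effect of over 65% in size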
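Readout: SYBR Green fluorescence, 485 nm excitation, 535 nm emission, after ~16 h lysis at 37C. Before that, Dd2-infected red cells (2.5% hematocrit) grew 72 h with compound, 29 uM top final concentration.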
Numbers without * were called inactive; i = inactive; [ ] = remark or other dose. Shown is part of a subset that was picked to be rich in hits. Potency is read from the fitted curve at half-maximal effect.

SMILES	Pf Dd2 inh
Fc1ccc(Nc2cc3c(cn2)CN(Cc2ccncc2)CCN3)cc1Cl	7.1µM*
COc1ccc(-c2cc(N3CCCN(C(=O)Cc4ccc(C)cc4)CC3)n[nH]2)cc1	-8%
Cc1c2cnn(-c3ccccc3)c(=O)c2c(C)n1CC(=O)N1CCN(c2cccc(Cl)c2)CC1	25%
O=C(Nc1ccc([C@H]2OCC(=O)N(Cc3cccnc3)[C@@H]2CO)cc1)C1CCC1	i
Cc1nc(-c2ccc(N(C)C)cc2)cc([C@H]2CN3CC[C@H]2C[C@@H]3COC(=O)Nc2ccc(C(C)C)cc2)n1	4µM*
Cc1ccc(C(=O)NC[C@H]2C[C@@H]3CCN2C[C@@H]3c2cc(-c3ccc(F)cc3)nn2C)cc1	i
CCC(CC)c1cc([C@H]2CN3CC[C@H]2C[C@@H]3CNS(=O)(=O)c2cccs2)nc(-c2ccncc2)n1	1.1µM*
COc1ccc(-c2nc(C3CC(=O)N(c4ccc(C)cc4)C3)no2)c(OC)c1 (centres undefined)	i
CC1=C(C(=O)OCc2ccc(C)cc2)C(c2ccccc2C(F)(F)F)CC(=O)N1 (centres undefined)	5.6µM*
Cc1noc(C)c1S(=O)(=O)N(C)Cc1ccccc1C(F)(F)F	-13%
O=C(c1cnccn1)N1CCC2(CC1)N=C(c1ccccc1)NO2	82%
CN1C(=O)C2(CCN(C(=O)c3ccc(Cl)cc3)C2)c2ccccc21 (centres undefined)	-21%
C=CCO[C@@H]1C[C@H]2C(=O)Nc3ccc(-c4ccc(F)cc4F)cc3C(=O)N2C1	i
O=C1COCC2(CN1Cc1cccc(OC(F)(F)F)c1)CN(c1ccccc1F)C2	2.5µM*
Cc1cc(Cl)ccc1OCC(=O)N1CCC2(CCCNC2=O)C1 (centres undefined)	-9%
O=Cc1cccc(-c2ccc(OC(F)(F)F)cc2)c1	4%[44.1 µM]
N#Cc1cccc(NC(=O)N2C[C@@H]3C[C@H](C2)c2c(-c4ccccc4)ccc(=O)n2C3)c1	i
CN(Cc1cccc(F)c1)C1CCOc2ccccc21 (centres undefined)	-16%[44.1 µM]
Cc1ccc(CN2CCc3oc(C)c(C(=O)N4CCSCC4)c3C2)cc1	10µM*
Cc1ccc(C(=O)N2CC[C@H]3C(=O)NCCCCCCN(Cc4ccncc4)[C@@H]3C2)s1	-15%
OCC1(CN2CCCC2)CCN(Cc2cnn(-c3ccccc3)c2)CC1	i
Cn1cnc(S(=O)(=O)N[C@@H]2[C@@H](Cc3ccccc3)[C@H]3OCC[C@@H]23)c1	-21%
CC(=O)N[C@H]1C[C@@H](Cc2cc(CC(C)C)on2)C1(C)C	-11%[44.1 µM]
Cn1cc(CN2C[C@@H]3C[C@H](C2)c2ccc(NC(=O)c4cccs4)c(=O)n2C3)c2ccccc21	7.9µM*
CC(C)Cc1nc(CN2C[C@@H]3CC[C@H](C2)N(Cc2ccccc2)C3)no1	10µM*
SMILES	Pf Dd2 inh
COc1ccc(N2CC3CCC(C2)N3Cc2ccccc2)cc1	-11%
Cc1nc2c(c(-c3ccc(O)cc3)n1)CN(Cc1ccc(F)cc1)CCC2	i
Cc1ccc(C(C(=O)O)N2CCC(C(=O)N3CCCC3)CC2)c(C)c1 (centres undefined)	-13%
CC(=O)N1CCc2nc(C(C)C)nc(-c3ccc(O)cc3)c2CC1	-21%[44.1 µM]
CC(=O)Nc1ccc(NC(=O)c2ccc3c(c2)CCN3S(=O)(=O)c2ccc(C)cc2)cc1	19%
O=C(Cn1nc2c(cc1=O)CCCCC2)NCCc1nnc2ccccn12	-11%
CC(=O)Nc1cccc(-c2cc3c(cn2)CN(Cc2ccccc2)CCN3)c1	i
CCOC(=O)c1c(C)[nH]c(C)c1S(=O)(=O)N(C)CC(=O)Nc1cccc(Cl)c1C	-7%
Cc1ccc(-c2cccc(C=O)c2)cc1Cl	6%[44.1 µM]
COc1ccc(-c2nc(C)nc3c2CCN(C(=O)c2ccccc2)CC3)cc1	i
CSc1cccc(NC(=O)c2ccc3c(c2)N(C)C2CCCN2C3=O)c1 (centres undefined)	i
COc1cc2c(cc1NC(=O)COc1ccc(Cl)cc1)oc1ccccc12	30%
COCC(=O)N[C@H]1CCN2C(=O)c3cc(-c4ccc(F)cc4F)ccc3NC(=O)[C@@H]2C1	1%[44.1 µM]
O=C(NC1CCCc2c1[nH]c1ccc(F)cc21)c1cccs1 (centres undefined)	i
O=C(CO)N1CCCC(N2CCN(c3cccc(C(F)(F)F)c3)CC2)C1 (centres undefined)	-1%
COc1ccc(-n2cc(CN3CCC(O)CC3)c(-c3cccc(F)c3)n2)cc1	13µM*
Cc1ccc(CNC(=O)CCCc2nnc3n(CC(C)C)c(=O)c4sccc4n23)cc1	-3%
COc1cncc(N2CC3(COCC(=O)N(Cc4cccc(OC(F)(F)F)c4)C3)C2)c1	i
COc1cccc(Nc2csc(CN3CCCC(C)(NC(C)=O)C3)c2)c1 (centres undefined)	7.9µM*
NS(=O)(=O)c1ccc2nc(NC(=O)COc3ccc(Cl)cc3Cl)sc2c1	20%
COC(=O)CNC(=O)N1CCCCC1c1nc(CCOCC2CC2)no1 (centres undefined)	i
O=C1[C@H]2CN(Cc3ccc(F)cc3Cl)C[C@H]2C(=O)N1CCN1CCc2ccccc2C1	4µM*
COC(=O)c1c(-c2ccc(Cl)cc2)noc1N1CCN(c2ccc(F)cc2)CC1	-17%
O=C(NC1CCCN(c2cc(-c3ccc(Cl)cc3)[nH]n2)C1)c1ccc2ncccc2c1 (centres undefined)	-18%
O=C1Nc2ccccc2CC12CCN(C1COC1)C2 (centres undefined)	0%[44.1 µM]
SMILES	Pf Dd2 inh
CCOC(=O)Cn1c(=O)n(C2CCCCC2)c2nc(-c3ccc(OC)cc3)nc(C(N)=O)c21	0%
CC1(c2ccccc2)N(Cc2ccccc2F)C(=O)OC12CCN(C(=O)Cc1ccc(O)cc1)CC2 (centres undefined)	-6%
CCC(=O)N1CCc2cc(CNS(=O)(=O)c3ccc(Cl)s3)ccc21	-12%
O=C(NCc1cccs1)c1csc(N2CCN(c3ccc(F)cc3)CC2)n1	i
COc1ccc(C(=O)c2cnc3ccc(C)cc3c2S(=O)(=O)c2ccccc2)cc1	11µM*
CCc1nc2c(c(-c3ccc(OC)cc3)n1)CN(C(=O)c1ccc(OC)cc1)CC2	-15%
N#Cc1ccc(CN2CC(CNC(=O)Nc3ccccc3)C3(C2)CN(c2ccccc2)C3)cc1 (centres undefined)	i
Fc1ccc(Cc2nc(-c3nnn4c3COC(c3ccc(Cl)cc3)C4)no2)cc1 (centres undefined)	-13%
O=C(NC1CCCN(c2cc(-c3ccc(F)cc3)[nH]n2)C1)c1cnccn1 (centres undefined)	i
O=C(CCc1c[nH]c2ccccc12)N1[C@H]2CC[C@@H]1c1cnc(-c3ccccc3)nc1C2	-19%
CCOc1ccc(OCC(=O)NCCS(=O)(=O)N2CCN(c3ccc(OC)cc3)CC2)cc1	106%
COc1ccc(Cc2nnc(NC(=O)C[C@H]3NC(=O)c4ccccc4NC3=O)s2)cc1	-17%
CCC1CN(C(=O)NCc2ccc(C)cc2)c2ccccc2O1 (centres undefined)	-4%
O=C(COc1ccccc1)N[C@@H]1CN(c2ncccn2)C[C@H]1CO	i
Cc1c(Cl)cccc1NC(=O)c1ccc2snnc2c1	35%
CCOc1ccc(NC(=O)CSc2cn(CCNC(=O)c3ccccc3F)c3ccccc23)cc1	-18%
Cc1cc(C)n(C2CCN(C(=O)CCc3cc4n(n3)CCNC4)C2)n1 (centres undefined)	17%

Assay outcomes deposited in PubChem BioAssay by National Center for Advancing Translational Sciences (NCATS).
